PubChem BioAssay (EPA / NIEHS)
Several values for one entry are separate records, joined by “and”; a condition that tells them apart may be missing. Equal values may be shown once. More than one record can exist for a structure, and the calls need not agree. Activity calls are given as the source filed them. The calls were made as follows: active = hit-call score of the fitted dose curve at least 0.9, where 1 is the maximum; inactive = score below 0.9.

Read-out: Plasminogen activator inhibitor-1 (PAI1), SERPINE1 (gene 5054)
Assay: BSK_CASM3C_PAI1: BioMAP Diversity Plus: CASM3C Assay for Plasminogen activator inhibitor-1 (PAI1) Biomarker Activity (AID 2284284);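 also: PAI-1 protein level measured by ELISA 24 h after dosing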
Details: primary human coronary artery smooth muscle cells

SMILES | AC50 | outcome
Oc1c(Cl)cc(Cl)cc1Sc1cc(Cl)cc(Cl)c1O | 18.3 µM (active) | inactive
O=C(CC(=O)C(F)(F)C(F)(F)C(F)(F)F)c1cccs1 |  | inactive
C=CC(=O)OCCC(F)(F)C(F)(F)C(F)(F)C(F)(F)C(F)(F)C(F)(F)C(F)(F)C(F)(F)F |  | inactive
O=C(O)CCC(F)(F)C(F)(F)C(F)(F)C(F)(F)C(F)(F)C(F)(F)F |  | inactive
O=C(O)CCC(F)(F)C(F)(F)C(F)(F)C(F)(F)C(F)(F)F |  | inactive
OCC(F)(F)C(F)(F)C(F)(F)C(F)(F)C(F)(F)C(F)(F)C(F)(F)C(F)(F)C(F)(F)C(F)(F)C(F)(F)F |  | inactive
O=P(O)(O)CCC(F)(F)C(F)(F)C(F)(F)C(F)(F)C(F)(F)C(F)(F)F |  | inactive
CN(CCO)S(=O)(=O)C(F)(F)C(F)(F)C(F)(F)C(F)(F)C(F)(F)C(F)(F)C(F)(F)C(F)(F)F |  | inactive
Oc1ccc(Cc2ccccc2O)cc1 |  | inactive
CCCCCCCCCCCC |  | inactive
O=S(=O)(O)C(F)(F)C(F)(F)C(F)(F)C(F)(F)C(F)(F)C(F)(F)C(F)(F)C(F)(F)C(F)(F)C(F)(F)F |  | inactive
CN(Cc1cnc2nc(N)nc(N)c2n1)c1ccc(C(=O)N[C@@H](CCC(=O)O)C(=O)O)cc1 |  | inactive
O=C1NS(=O)(=O)c2ccccc21 |  | inactive
O=P(O)(O)CCC(F)(F)C(F)(F)C(F)(F)C(F)(F)C(F)(F)C(F)(F)C(F)(F)C(F)(F)F |  | inactive
O=C(O)C(F)(F)OC(F)(F)C(F)(F)OC(F)(F)C(F)(F)OC(F)(F)C(F)(F)C(F)(F)C(F)(F)F |  | inactive

Read-out: Monocyte Chemoattractant Protein-1 (MCP1), CCL2 (gene 6347)
Assay: BSK_hDFCGF_MCP1: BioMAP Diversity Plus: hDFCGF Assay for Monocyte Chemoattractant Protein-1 (MCP1) Biomarker Activity (AID 2284285)
Details: primary human foreskin fibroblasts
Procedure, shortened: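 MCP-1 ELISA readout was taken 24 hours after dosing primary human dermal fibroblasts in the hDFCGF system, with DMSO as baseline. Parallel sulforhodamine B staining of total protein tracked overt cytotoxicity.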

SMILES | AC50 | outcome
Oc1c(Cl)cc(Cl)cc1Sc1cc(Cl)cc(Cl)c1O | 2.54 µM (active) and 3.14 µM (active) | 
O=C(CC(=O)C(F)(F)C(F)(F)C(F)(F)F)c1cccs1 |  | inactive
C=CC(=O)OCCC(F)(F)C(F)(F)C(F)(F)C(F)(F)C(F)(F)C(F)(F)C(F)(F)C(F)(F)F | 7.29 µM (active) | inactive
O=C(O)CCC(F)(F)C(F)(F)C(F)(F)C(F)(F)C(F)(F)C(F)(F)F |  | inactive
O=C(O)CCC(F)(F)C(F)(F)C(F)(F)C(F)(F)C(F)(F)F |  | inactive
OCC(F)(F)C(F)(F)C(F)(F)C(F)(F)C(F)(F)C(F)(F)C(F)(F)C(F)(F)C(F)(F)C(F)(F)C(F)(F)F |  | inactive
O=P(O)(O)CCC(F)(F)C(F)(F)C(F)(F)C(F)(F)C(F)(F)C(F)(F)F |  | inactive
CN(CCO)S(=O)(=O)C(F)(F)C(F)(F)C(F)(F)C(F)(F)C(F)(F)C(F)(F)C(F)(F)C(F)(F)F | 0.0742 µM (active) | inactive
Oc1ccc(Cc2ccccc2O)cc1 |  | inactive
CCCCCCCCCCCC | 11.1 µM (active) and 7.93 µM (active) | 
O=S(=O)(O)C(F)(F)C(F)(F)C(F)(F)C(F)(F)C(F)(F)C(F)(F)C(F)(F)C(F)(F)C(F)(F)C(F)(F)F | 10.3 µM (active) | inactive
CN(Cc1cnc2nc(N)nc(N)c2n1)c1ccc(C(=O)N[C@@H](CCC(=O)O)C(=O)O)cc1 | 0.607 µM (active) | inactive
O=C1NS(=O)(=O)c2ccccc21 |  | inactive
O=P(O)(O)CCC(F)(F)C(F)(F)C(F)(F)C(F)(F)C(F)(F)C(F)(F)C(F)(F)C(F)(F)F |  | inactive
O=C(O)C(F)(F)OC(F)(F)C(F)(F)OC(F)(F)C(F)(F)OC(F)(F)C(F)(F)C(F)(F)C(F)(F)F | 8.5 µM (active) and 8.66 µM (active) | 
